Results on 25 molecules are retold here after PubChem BioAssay (NCI).

About 83,000 compounds went through this panel and 20% of them were active in at least one assay; those are over-represented in the sample as a whole.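 Each cell line was grown in a 96-well plate and treated with one concentration of compound for 48 hours. Values below 10 were considered active.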 A number with no mark means an inactive call. Active and inactive are the calls of the source.

This assay deals with MDA-MB-468 breast. Description: NCI-60 one-dose screen, 48 h (100 = growth as untreated, 0 = no growth, -100 = all killed). Conditions: 10 µM unless noted.
With `O=c1c2cc(F)ccc2sc2c(NCCN3CCCC3)nc3ccccc3c12`, the growth is 65.8%. Turning to `CC(C)(C)c1ccc(C(=O)Nc2nc3ccc(O)cc3s2)cc1`, the growth was 18.6%.

Consider `CN1CCN(Cc2ccc(NC(=O)c3cc(C#Cc4cnc(N)c5ncccc45)n(C)n3)cc2C(F)(F)F)CC1`, for which the growth was 104%. Consider `CCN(CC)c1nc(SCc2ccccc2Cl)ncc1C`, for which the growth is 69.6%. Consider `CCCCCCCCCCCCCCCCOP(=O)([O-])OCC[N+](C)(C)C`, for which the growth is -24% (active). For the molecule `CC(=O)c1ccc(Nc2nc(C(C)=O)c(C)s2)cc1`, the growth is 94.5%. For `COc1ccc(/C=C/c2c(C(=O)/C=C/c3ccc(Cl)cc3)c(C)nc3ccccc23)cc1`, the growth is 34.7%. Turning to `Cc1cc(SCc2ccccc2)nc(N)n1`, the growth was 110%.

As to `COc1cc(C(N)=O)cc(OC)c1OC`, the growth is 103%. With `O=C(O)c1ccc(-n2cc(/C=N/Nc3ccccc3)c(-c3ccc(F)cc3F)n2)cc1`, the growth was 89.3%. Take `Fc1ccccc1Nc1n[nH]c(=S)s1`: the growth was 106%. With `CN1C=CN(Cc2ccc(-c3ccccn3)nc2)[CH-]1.CN1C=CN(Cc2ccc(-c3ccccn3)nc2)[CH-]1.[Au+3]` the figure was -19.2% (active); with `COc1ccc(NC(=O)COCCOCCNC[C@@H]2C(=O)O[C@H]3[C@H]2CC/C(COC(=O)OC/C2=C/CC[C@@]4(C)O[C@H]4[C@H]4OC(=O)[C@@H](CN(C)C)[C@@H]4CC2)=C\CC[C@@]2(C)O[C@@H]32)c(O)c1C(N)=O`, -19.5% (active).

On to `COc1cc2cc(Oc3ccc(NC(=O)Nc4cccc(C(F)(F)F)c4)cc3)c(C)nc2cc1OCCN1CCCCC1`, for which the growth was -68.7% (active). As to `O=C(CCN1C(=O)/C(=C/c2ccccc2)SC1=S)N1CCOCC1`, the growth was 51.9%. For the molecule `CCOC(=O)C1=C(c2ccccc2)N=C2N(c3ccccc3)N=C(C(C)=O)N2C1c1ccc(Br)cc1` (stereo not given), the growth was 99.3%.

`N#Cc1c(NC(=O)c2ccc(Br)cc2)sc2c1CCCC2`: the growth was 19.5%. As to `CCc1nn2c(-c3ccccc3)c(-c3cc(OC)c(OC)c(OC)c3)nc2s1`, the growth was 66%. With `COc1ccc2c(c1)c(-c1nnc(N)nc1-c1c[nH]c3ccc(F)cc13)cn2C` the figure was 2.84% (active); with `O=C(Nc1cccc([N+](=O)[O-])c1)c1cccc(C(=O)Nc2cccc([N+](=O)[O-])c2)c1`, 67.1%; with `CNc1sc(S(=O)(=O)NC)nc1S(=O)(=O)c1ccc(C)cc1`, 86.3%. With `COc1ncc(-c2ccc3ncnc(Nc4cccc(Cl)c4)c3c2)cc1NS(C)(=O)=O`, the growth is -43.3% (active). With `OCC(O)COc1ccc(Cl)cc1Cl` (stereo not given) the figure was 111%; with `Cc1ccccc1NC(=O)c1sc2nc(C)c(C(=O)/C=C/c3ccccc3)cc2c1N`, 9.61% (active); with `CC(C)(C)OC(=O)N1CCc2c(sc3ncnc(N/N=C/c4cccc(Br)c4)c23)C1`, 52.2%.
